The values below come from ChEMBL document CHEMBL4513216, “Probing the Open Global Health Chemical Diversity Library for Multistage-Active Starting Points for Next-Generation Antimalarials” (ACS Infect Dis, 2020).

The whole screen tested about 69,000 compounds, of which about 8,600 (12%) showed an effect of 50% or more. This is one part of a sample in which strong results are shown more often than they occur.

The test system of the experiment is Plasmodium berghei. Nature of the experiment: Screen against P. berghei liver stage (PbLuc), transformed with Luciferase, at 10uM. The class given is functional, HepG2. Conditions: tested at 10 uM.
Regarding `Cc1nnsc1C(=O)N1C[C@@H]2CC[C@H]1CN(c1cnccn1)C2`, the INHIBITION is 4.35%.
For the compound `CNC(=O)[C@H]1C[C@H]2CN(C(=O)Nc3ccc(F)cc3)C[C@@H]1O2`, the INHIBITION is 13.4%.
Consider `O=c1cc(C2CCNCC2)nc(CCc2ccccn2)[nH]1`, for which the INHIBITION is on record as -0.273%.
Turning to `COc1ccc(C(C)Nc2ncc(C(N)=O)cc2Cl)cc1F` (stereo not given), the INHIBITION was -138%.
Take `Cc1ccccc1N1CCCN(C(=O)CCc2cccnc2)CC1`: the INHIBITION came out at 59.2%.
`CN(C)C(=O)CN1CCCCC1c1nc(N)ncc1-c1cccc(F)c1` (stereo not given): the INHIBITION stood at 39.8%.
Consider `CCNC(=O)N1CCC(NC(=O)NCCc2cccc(C)c2)C1` (stereo not given), for which the INHIBITION worked out at 77.7%.
For `Cc1cc(N2CCC3(CCCN(CCO)C3=O)C2)nc2cc(Cl)ccc12` (stereo not given) the value was 16.1%.
The same measure for `COC1C[C@@H]2CN(C(=O)c3ccc(C)s3)C[C@@H]2C1` (stereo not given in full): -16.55%; for `Cc1cc(=O)n2ncnc2n1CC(O)COCc1ccccc1Cl` (stereo not given): 55.4%.
On to `COCCNC(=O)[C@H]1C[C@@H]2CCN(CCc3ccccc3)C[C@@H]2O1`, for which the INHIBITION was 22.9%.
For `Cc1cc(C)n(CCCNC(=O)NCc2c(C)cc(C)[nH]c2=O)n1` the value was 38.9%.
For `Cc1cc(NC(=O)CNCc2csc(-c3ncccn3)n2)ccc1Cl`, the INHIBITION turned out to be 18%.
In the case of `CC(C)(C)n1ncc(NCC(O)c2ccccc2)c(Cl)c1=O` (stereo not given), the INHIBITION is 77.7%.
For `CCC(=O)N1CCC2(CCC(N3CCCC3)c3ccccc32)CC1` (stereo not given), the INHIBITION was 40.8%.
For the compound `CS(=O)(=O)N1CC[C@H]2O[C@H](C(=O)NCc3cccnc3)CC[C@H]21`, the INHIBITION is on record as 11.4%.
For `CC(C)N(Cc1ccc(C#N)cc1)C(=O)Nc1ccccn1` the value was 54.3%; for `Cc1cc(NC(C)c2nnn[nH]2)n2nc(C)c(C)c2n1` (stereo not given), 5.91%; for `CC(CNC(=O)c1ccc(F)cc1I)N1CCCC1` (stereo not given), 55.8%.
`Cc1ccc2c(c1)cc(CN1CC[C@](C)(O)[C@H](C)C1)n2C`: the INHIBITION is recorded as 42.1%.
With `CN1CCC/C1=N\S(=O)(=O)c1ccc(NC(=O)c2ccco2)cc1`, the INHIBITION is recorded as -67.3%.
Turning to `CC(CNC(=O)c1cc(Cl)ccc1F)N1CCCC1` (stereo not given), the INHIBITION is given as 33.8%.
For `Cc1nc(CCN)cc(N2CCC(O)(c3ccccc3)C2)n1` (stereo not given), the INHIBITION was 7.1%.
Consider `CC(C)CCNC(=O)c1sccc1N(C)S(=O)(=O)c1ccccc1`, for which the INHIBITION is recorded as 0%.
`CCC[C@@H]1CN(C(=O)c2cc3ccccc3s2)C[C@H]1NS(C)(=O)=O`: the INHIBITION is 20.1%.
For `COC(=O)c1cc(OC)c(OC)cc1N(C)S(C)(=O)=O` the value was 44.3%; for `CCCC(N)CNS(=O)(=O)Cc1cccc(C#N)c1` (stereo not given), 39.3%.
For `COc1ccc(C)cc1CN1CCOC(Cn2nc(C)nc2C)C1` (stereo not given), the INHIBITION is reported as -10.6%.
As for `Cc1cccc(S(=O)(=O)N2C[C@@H]3C[C@H](C(=O)NCC(C)C)[C@H](C2)O3)c1`, the INHIBITION is reported as 45.2%.
For `COCC1CN(Cc2c(C)noc2C)Cc2ccnn2C1` (stereo not given) the value was 15.9%.
